Where “and” joins values, the source holds several entries; their conditions need not be identical. Identical values can stand only once. Records with an inconclusive call do not appear. Some compounds were tested as several samples or in several runs, with calls that do not always agree. Calls of active or inactive are those of the source. The calls were made as follows: active = hit-call score of the fitted dose curve at least 0.9, where 1 is the maximum; inconclusive = response in the unintended direction; inactive = score below 0.9.

Sequence of Glucocorticoid receptor (Homo sapiens) (P04150 whole entry, looked up): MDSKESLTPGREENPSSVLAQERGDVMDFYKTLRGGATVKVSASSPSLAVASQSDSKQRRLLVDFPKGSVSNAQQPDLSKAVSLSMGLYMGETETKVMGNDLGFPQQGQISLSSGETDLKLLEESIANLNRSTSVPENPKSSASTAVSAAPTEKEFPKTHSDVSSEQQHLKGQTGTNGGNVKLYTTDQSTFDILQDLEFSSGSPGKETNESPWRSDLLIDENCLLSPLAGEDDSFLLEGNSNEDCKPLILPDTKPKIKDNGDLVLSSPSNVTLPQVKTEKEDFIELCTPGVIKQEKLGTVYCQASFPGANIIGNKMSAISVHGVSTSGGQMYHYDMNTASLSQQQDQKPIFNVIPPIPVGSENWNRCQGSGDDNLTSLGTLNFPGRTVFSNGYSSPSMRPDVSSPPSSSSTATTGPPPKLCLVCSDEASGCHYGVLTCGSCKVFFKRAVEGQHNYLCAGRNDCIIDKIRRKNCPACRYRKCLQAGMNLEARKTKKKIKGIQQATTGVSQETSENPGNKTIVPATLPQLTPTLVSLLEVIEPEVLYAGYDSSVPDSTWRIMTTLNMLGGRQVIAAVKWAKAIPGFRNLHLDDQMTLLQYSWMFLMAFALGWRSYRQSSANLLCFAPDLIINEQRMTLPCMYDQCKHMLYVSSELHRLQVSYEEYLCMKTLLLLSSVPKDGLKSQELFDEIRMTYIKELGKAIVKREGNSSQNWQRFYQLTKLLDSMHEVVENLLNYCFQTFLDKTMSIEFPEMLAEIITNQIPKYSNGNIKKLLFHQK

This experiment addresses Glucocorticoid receptor (Homo sapiens) (UniProt P04150). The experiment is described as follows: NVS_NR_hGR: NovaScreen (NVS) Nuclear Receptor Binding Assay for human Glucocorticoid Receptor (GR) (AID 2283363). As for the experimental part:
NVS_NR_hGR is a biochemical, single-readout assay that uses extracted gene-proteins in a cell-free assay. Measurements were taken 16 hours after chemical dosing in a 96-well plate.NVS_NR_hGR is one of one assay component(s) measured or calculated from the NVS_NR_hGR assay. It is designed to make measurements of radioligand binding, a form of binding reporter, as detected with scintillation counting signals by Filter-based radiodetection technology.Data from the assay component NVS_NR_hGR was analyzed into 1 assay endpoint. This assay endpoint, NVS_NR_hGR, was analyzed in the positive analysis fitting direction relative to DMSO as the negative control and baseline of activity. Using a type of binding reporter, loss-of-signal activity can be used to understand changes in the binding as they relate to the gene NR3C1. Furthermore, this assay endpoint can be referred to as a primary readout, because the performed assay has only produced 1 assay endpoint. To generalize the intended target to other relatable targets, this assay endpoint is annotated to the nuclear receptor intended target family, where the subfamily is steroidal.
Binding assays used specific radioligands (tritiated, iodinated) with non-radioactive competitive displacement ligands in agonist or antagonist protocols (as indicated) and various reference compounds and inhibitors to titrate specific binding to receptors and transporters. Most enzyme assays (CYPs, kinases, phosphatases, proteases, HDACs) used recombinant protein and specific substrates (fluorescence mostly, some colorimetric and radioactive) and inhibitors, followed by a biochemical separation of substrate and product. All assays for the biochemical HTS were initially run in duplicate at a single concentration (10 uM for CYP450 assays and 25 uM for all others). […] Each assay was run with positive and negative controls, and concurrent controls on every plate. The follow-up (secondary) screen tested active chemical-pairs in concentration series, as well as a few additional assays not tested in the primary screen, some selected negative inactives, and several cases re-run in the concentration series for confirmatory purposes.
Regarding `Oc1ccc(C(c2ccc(O)cc2)C(Cl)(Cl)Cl)cc1`, the half-maximal activity concentration (AC50) was 1.01 µM (active).
The same measure, in the same setting: the value for `S=C([S-])NCCNC(=S)[S-].[Mn+2]` was 10.1 µM (active); that for `CCCCC(CC)COC(=O)c1ccccc1C(=O)O` (stereo not drawn) was 7.38 µM (active).
`CC(C)CCCCCCc1ccc(O)cc1`: the AC50 was 7.09 µM (active) and 16.2 µM (active) and 15.9 µM (active).
As to `CC1(C)C(C=C(Cl)Cl)C1C(=O)OCc1cccc(Oc2ccccc2)c1` (stereo not drawn), the call was inactive.
On to `CCCCC(CC)CN1C(=O)C2C3C=CC(C3)C2C1=O` (stereo not drawn), for which the AC50 is 25 µM (active).
As to `O=C(c1ccc(O)cc1O)c1ccc(O)cc1O`, the AC50 was 9.33 µM (active) and 8.91 µM (active) and 10.9 µM (active).
For the compound `C[C@]12CC[C@@H]3c4ccc(O)cc4C[C@@H](CCCCCCCCCS(=O)CCCC(F)(F)C(F)(F)F)[C@H]3[C@@H]1CC[C@@H]2O` (stereo partly drawn), the AC50 is 13.1 µM (active) and the compound was called inactive.
Regarding `CCCN(CCC)C(=O)SCC`, the concentration at half-maximal activity (AC50) is 7.09 µM (active).
Still for that read-out and setting: the value for `COC(=O)c1ccccc1C(=O)O` was 5.83 µM (active).
With `CSC(=O)c1cccc2nnsc12`, the compound was called inactive.
For `C=CCOC(Cn1ccnc1)c1ccc(Cl)cc1Cl` (stereo not drawn), the concentration at half-maximal activity (AC50) was 15.4 µM (active).

Usually AC50 stands for the midpoint of the concentration-response curve, whichever way the signal moves.

(Values after PubChem BioAssay (EPA / NIEHS).)
